Measurements: PubChem BioAssay (NCATS)
Several values for one entry are separate records, joined by “and”; a condition that tells them apart may be missing. Equal values may be shown once. Inconclusive results are not listed. Activity calls are given as the source filed them. Unless noted, calls come from the whole dose curve; as a rule, active = well fitted curve in the direction sought with a large enough effect; inconclusive = small, poorly fitted or top-dose-only effect, or another doubt; inactive = no such curve, though single readings can be large; an effect the other way counts as inactive or inconclusive.

Tests used:
[1] = biological target: Arylsulfatase A (Homo sapiens) (UniProt P15289); test: qHTS screen for enhancers of Arylsulfatase A (ASA1): LOPAC Validation Assay (AID 720538)
Arylsulfatase A (Homo sapiens), sequence (P15289 whole entry, looked up): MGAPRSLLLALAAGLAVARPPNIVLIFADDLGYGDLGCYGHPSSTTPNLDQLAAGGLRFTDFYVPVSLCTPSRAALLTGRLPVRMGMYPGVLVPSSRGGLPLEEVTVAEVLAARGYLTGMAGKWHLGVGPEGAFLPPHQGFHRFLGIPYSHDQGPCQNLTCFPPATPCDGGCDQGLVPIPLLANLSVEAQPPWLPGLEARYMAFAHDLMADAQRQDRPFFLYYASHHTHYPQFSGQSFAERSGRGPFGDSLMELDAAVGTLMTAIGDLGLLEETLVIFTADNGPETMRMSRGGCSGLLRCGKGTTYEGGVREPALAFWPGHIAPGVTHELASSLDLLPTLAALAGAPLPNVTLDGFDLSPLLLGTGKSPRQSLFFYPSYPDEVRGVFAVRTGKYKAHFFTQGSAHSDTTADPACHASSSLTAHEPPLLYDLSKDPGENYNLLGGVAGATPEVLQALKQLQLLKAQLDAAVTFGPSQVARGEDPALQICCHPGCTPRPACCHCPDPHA
How it was run: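 MLD patient fibroblasts (SV40, ASA-I179S), 1536-well; adhere 6 hrs; cpd 48h, 37 degree C, 5% CO2; pNCS 0.5mM final in lysis buffer, 14h RT; stop 1N NaOH final; fluor. Ex525/Em598.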

[2] = qHTS for compounds that reverse cellular toxicity of Amyloid beta (A-beta) peptide in yeast: LOPAC Validation Assay (AID 720559);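 note: plate controls were DMSO for no effect and equimolar ferric chloride plus clioquinol rescue for full effect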
How it was run: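 Medium dispensed, compounds pinned, A-beta yeast suspension added; plates held at 30 C for 48 hr; absorbance measured at 600 nm to gauge growth; values scaled between DMSO and FeCl3/clioquinol (equimolar) controls.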

[3] = qHTS for Activators of Parkin Expression: LOPAC Validation Assay (NLuc Reporter) (AID 720572)
How it was run: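 Neuronal line stably carrying a FLuc/NLuc coincidence reporter under the Parkin promoter, seeded 24 h, then dosed in 7-point series for 24 h at 37 C. NLuc luminescence read after FLuc; normalized to DMSO and positive control (100%).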

[4] = qHTS for Activators of Parkin Expression: LOPAC Validation Assay (FLuc Reporter) (AID 720573)
How it was run: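 Cells seeded, 24 h; compounds pinned, 7-pt dose response; 24 h at 37 C/5% CO2; volume reduced; FLuc reagent 10 min RT; luminescence read. Normalization: DMSO = 0, positive control = 100%.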

[5] = biological target: T1, Hexokinase-4 (Homo sapiens) + Glucokinase regulatory protein (Homo sapiens) (UniProt P35557+Q14397); test: qHTS assay for inhibitors of recombinant human GCK-GKRP interaction: ADP-Glo assay (AID 743206);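 note: plate controls were DMSO plus enzyme for no effect and no enzyme for full effect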
T1 sequence (P35557 whole entry, looked up): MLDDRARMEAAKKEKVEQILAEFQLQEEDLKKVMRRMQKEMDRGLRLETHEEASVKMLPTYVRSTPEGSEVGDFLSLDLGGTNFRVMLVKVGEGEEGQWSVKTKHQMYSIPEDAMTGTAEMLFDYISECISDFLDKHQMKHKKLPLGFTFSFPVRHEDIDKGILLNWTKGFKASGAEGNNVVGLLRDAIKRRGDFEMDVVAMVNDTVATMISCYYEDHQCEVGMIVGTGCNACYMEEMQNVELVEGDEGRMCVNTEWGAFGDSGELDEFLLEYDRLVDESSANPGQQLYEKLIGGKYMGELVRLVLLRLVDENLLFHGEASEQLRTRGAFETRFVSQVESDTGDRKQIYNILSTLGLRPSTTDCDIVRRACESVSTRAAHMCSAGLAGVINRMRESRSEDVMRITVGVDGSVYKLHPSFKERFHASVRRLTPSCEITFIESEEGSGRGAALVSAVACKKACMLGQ
T1 sequence (Q14397 whole entry, looked up): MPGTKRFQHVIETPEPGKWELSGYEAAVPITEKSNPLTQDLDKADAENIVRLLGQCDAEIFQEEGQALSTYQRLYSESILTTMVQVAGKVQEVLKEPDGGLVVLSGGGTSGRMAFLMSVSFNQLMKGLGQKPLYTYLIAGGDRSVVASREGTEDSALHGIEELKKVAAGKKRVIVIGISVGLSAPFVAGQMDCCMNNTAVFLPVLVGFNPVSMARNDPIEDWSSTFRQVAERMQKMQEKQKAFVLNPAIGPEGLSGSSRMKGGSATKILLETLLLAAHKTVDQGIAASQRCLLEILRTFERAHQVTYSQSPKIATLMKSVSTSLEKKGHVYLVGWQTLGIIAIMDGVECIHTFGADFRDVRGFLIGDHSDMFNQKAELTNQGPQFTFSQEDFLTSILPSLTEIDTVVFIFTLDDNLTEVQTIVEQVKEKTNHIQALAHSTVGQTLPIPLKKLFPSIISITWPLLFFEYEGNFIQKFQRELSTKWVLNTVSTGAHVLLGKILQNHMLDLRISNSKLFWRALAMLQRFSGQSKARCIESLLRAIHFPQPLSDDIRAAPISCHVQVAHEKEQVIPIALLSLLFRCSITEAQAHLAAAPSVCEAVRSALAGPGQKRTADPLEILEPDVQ
How it was run: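 GST-GCK and FLAG-GKRP (15 nM each in the dispensed mix, with 2 uM S6P) react with 0.4 mM ATP and 5 mM glucose (final) in Hepes pH 7.6 for 60 min at room temperature. ADP is measured by ADP-Glo luminescence.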

[6] = biological target: T1, Hexokinase-4 (Homo sapiens) + Glucokinase regulatory protein (Homo sapiens); test: qHTS assay for inhibitors of recombinant human GCK-GKRP interaction: HTRF assay (AID 743207);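 note: 0% = DMSO with GCK present and -100% = DMSO wells lacking GCK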
How it was run: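 5 nM GST-GCK + 5 nM FLAG-GKRP + 2 uM S6P, pH 7.1 buffer (25 mM Hepes, 2 mM MgCl2, 25 mM KCl, 1 mM DTT, Tween/BSA); pin-transferred cpd; anti-FLAG XL665/anti-GST K; 60 min RT; HTRF.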

[7] = qHTS Assay for Identifying Gametocytocidal Compounds (AID 743244); note: potency is the fitted concentration of half-maximal effect;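 for max response: % is set by controls: 0 for no effect and ±100 for the full control effect; actives lower the fluorescent signal which means gametocytes are killed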; details: P. falciparum 3D7 stage III-V gametocytes, alamarBlue, 72 h; max response: stronger effect = lower value
How it was run: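 Fluorescence at Ex 525/Em 598 nm, recorded 24 h after alamarBlue addition, reports residual metabolic activity of 3D7 gametocytes (stages III–V) following 72 h compound exposure at 37 °C, 5% CO2.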

[8] = qHTS profiling for inhibitors of Plasmodium falciparum (3D7) proliferation (AID 743322);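 note: infected erythrocytes exposed to compound for 72 h before lysis; 100% = DMSO vehicle wells and 0% = 0.29 µM artemisinin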; details: P. falciparum 3D7 proliferation; at 28.7 µM (top of the series) unless noted
How it was run: (§1)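 Erythrocytes infected with P. falciparum (0.3% parasitemia, 2.5% hematocrit) incubated with compounds 72 h at 37 C, 5% CO2. Lysis with saponin/Triton buffer containing SYBR Green I, overnight at room temperature in the dark; DNA fluorescence (485/535 nm) normalised to 0.29 uM artemisinin and DMSO.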

[9] = qHTS profiling for inhibitors of Plasmodium falciparum (DD2) proliferation (AID 743323; call rule not given here); details: lower = more inhibition; at 28.7 µM (top of the series) unless noted
How it was run: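 1536-well qHTS; infected RBCs 0.3% parasitemia/2.5% Hct final; cpd 72 h 37 C 5% CO2; lysis buffer + SYBR Green I, o/n RT dark; FI 485/535; norm. to 0.29 uM artemisinin and DMSO, plate-stack corrected.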

[10] = qHTS profiling for inhibitors of Plasmodium falciparum (HB3) proliferation (AID 743324); details: Plasmodium falciparum HB3 blood-stage proliferation; at 28.7 µM (top of the series);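 note: 100% = DMSO vehicle wells and 0% = artemisinin-treated control wells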
How it was run: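 P. falciparum HB3 grown in erythrocytes (0.3% parasitemia, 2.5% hematocrit final) with compound for 72 h at 37 C, 5% CO2. Parasite DNA detected by SYBR Green after saponin/triton lysis overnight; normalized to 0.29 uM artemisinin and DMSO.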

[11] = qHTS profiling of the MIPE4 collection as inhibitors of Plasmodium falciparum (3D7) proliferation (AID 743344; call rule not given here;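 note: scaled between DMSO vehicle wells and 0.29 µM artemisinin as full inhibition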); details: P. falciparum 3D7 in erythrocytes, SYBR Green DNA fluorescence, 72 h; at 28.5 µM (top of the series)
How it was run: as §1

[12] = qHTS profiling of the MIPE4 collection as inhibitors of Plasmodium falciparum (DD2) proliferation (AID 743345; call rule not given here); details: P. falciparum Dd2 in erythrocytes, SYBR Green DNA, 72 h; at 28.5 µM (top of the series)
How it was run: as §1

[13] = qHTS profiling of the MIPE4 collection as inhibitors of Plasmodium falciparum (DD2) proliferation (Rep 2) (AID 743346; call rule not given here); details: P. falciparum Dd2 in erythrocytes, SYBR Green DNA, 72 h; at 28.5 µM (top of the series)
How it was run: as §1

[14] = biological target: T1, Hexokinase-4 (Homo sapiens) + Glucokinase regulatory protein (Homo sapiens); test: qHTS assay for inhibitors of recombinant human GCK-GKRP interaction: Diaphorase-coupled assay (AID 743205)
How it was run: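 25 mM Hepes pH 7.6, 5 mM glucose, 0.4 mM ATP, 4 U/ml G6PDH; 10 nM each GST-GCK/FLAG-GKRP. Kinetic fluorescence read, 1/min × 30 min. Normalized: DMSO ± enzyme = max/min.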

[15] = qHTS assay for small molecule agonists of the antioxidant response element (ARE) signaling pathway measured by Nrf2-dependant transcriptional activity (AID 720636; active = well fitted curve in the direction sought with a large enough effect in the repeat runs; an effect the other way counts as inactive or inconclusive; note: % of control where 0% means no effect)
How it was run: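 Nrf2-dependent transcription read as ONE-Glo luciferase signal from ARE-luc HepG2 reporter cells after 16 hr compound treatment at 37 C, 5% CO2, in assay medium with 1% dialyzed FBS.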

[16] = qHTS assay for small molecule antagonists of the retinoid-related orphan receptor gamma (ROR-gamma) signaling pathway - cell viability counter screen (AID 720652; active = well fitted curve in the direction sought with a large enough effect in the repeat runs; an effect the other way counts as inactive or inconclusive;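 note: CHO reporter cells with doxycycline-induced ROR-gamma expression; compound exposure lasted 16 hr before ATP read; % is set by controls: 0 for no effect and ±100 for the full control effect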)
How it was run: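 Cytotoxicity is quantified via intracellular ATP (CellTiter-Glo luminescence) in doxycycline-induced CHO ROR response element-luciferase reporter cells treated with compound for 16 hr at 37 C, 5% CO2.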

[17] = qHTS assay for small molecule agonists of the antioxidant response element (ARE) signaling pathway measured by Nrf2-dependant transcriptional activity - cell viability counter screen (AID 720653; active = well fitted curve in the direction sought with a large enough effect in the repeat runs; an effect the other way counts as inactive or inconclusive; note: % is set by controls: 0 for no effect and ±100 for the full control effect); details: ARE-bla HepG2 viability, CellTiter-Glo ATP luminescence, 16 h; max response: stronger effect = lower value
How it was run: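 ARE-bla HepG2 cells (2,000/well) rested 5 hrs at 37C/5% CO2, then exposed to compounds in DMSO for 16 hrs. Viability was read in the same wells as intracellular ATP by luminescence, 30 min at room temperature after reagent addition.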

[18] = qHTS assay for cell viability of HEK293 cells (AID 743288); details: ATP luminescence (CellTiter-Glo), 18 h; max response: stronger effect = lower value; note: % is set by controls: 0 for no effect and ±100 for the full control effect; nearly all actives have a fitted effect of over 50% in size
How it was run: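 HEK293 parental, 2,000 cells/well; ≥5 h pre-incubation 37 C; pintool compound addition; 18 h, 37 C; CellTiter-Glo 30 min RT; luminescence read.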

[19] = qHTS assay for cell viability of the p53RE-bla HCT-116 cell line (AID 743292); note: % is set by controls: 0 for no effect and ±100 for the full control effect; nearly all actives have a fitted effect of over 55% in size
How it was run: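 ATP-based luminescent viability (CellTiter-Glo, 30 min RT) after 16 h compound treatment at 37 C of p53RE-bla HCT-116 cells, seeded at 4,000 cells/well and rested 5 h before dosing.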

CCN(CC)CCNC(=O)c1cc(S(C)(=O)=O)ccc1OC
inactive: Potency [1] | outcome [2] | Potency [3] | outcome [4] | outcome [5] | Potency [6] | max response [7] -4.07%

CN1C[C@H](C(=O)N[C@]2(C)O[C@@]3(O)[C@@H]4CCCN4C(=O)[C@H](Cc4ccccc4)N3C2=O)C[C@@H]2c3cccc4[nH]cc(c34)C[C@H]21
inactive: Potency [1] | outcome [2] | Potency [3] | outcome [4] | outcome [5] | Potency [6]
-1.27%: remaining proliferation (% of control), lower = more inhibition [10]
7.94%: parasite growth remaining, % of DMSO control (lower = more inhibition) [12]
-0.39%: remaining parasite growth % (stronger effect = lower value) [8]
11.7%: parasite growth, % of control (lower = inhibition) [13]
5.44%: parasite growth, % of DMSO control [11]
0.0095%: activity, percent of control [9]

NC(=O)c1cn(Cc2c(F)cccc2F)nn1
inactive: Potency [1] | outcome [2] | Potency [3] | outcome [14] | outcome [5] | Potency [6] | max response [7] 3.65% and -7.75%

CC(C)(C)NCC(O)c1cc(O)cc(O)c1 (stereo not given)
inactive: Potency [1] | outcome [2] | Potency [3] | outcome [4] | outcome [14] | outcome [5] | Potency [6] | max response [7] -9.6% and 12.9%

OC(CCN1CCCCC1)(c1ccccc1)C1CCCCC1 (stereo not given)
inactive: Potency [1] | outcome [2] | Potency [3] | outcome [4] | outcome [5] | Potency [6] | max response [7] -12% and 9.84%

C(=C\c1ccccc1)/CN1CCN(C(c2ccccc2)c2ccccc2)CC1
inactive: Potency [1] | outcome [2] | outcome [4] | outcome [14] | outcome [5] | Potency [6] | max response [7] -4.21% and 5.87%

Cc1scc2c1N(C(=O)CN1CCN(C)CC1)c1ccccc1NC2=O
inactive: Potency [1] | outcome [2] | Potency [3] | outcome [4] | outcome [14] | outcome [5] | Potency [6] | max response [7] 11.1% and 13%

C[n+]1cc2c3c(ccc2c2ccc4cc5c(cc4c21)OCO5)OCO3
inactive: Potency [1] | outcome [2] | Potency [3] | outcome [4] | outcome [5] | Potency [6]
active: Potency [7] 3.16 µM

CCCOc1ccccc1-c1nc2n[nH]nc2c(=O)[nH]1
inactive: Potency [1] | outcome [2] | Potency [3] | outcome [4] | outcome [5] | Potency [6] | max response [7] -5.53% and 14.3%

C[N+](C)(C)CCOC(N)=O
inactive: Potency [1] | outcome [2] | Potency [3] | outcome [4] | outcome [5] | Potency [6] | max response [7] 20.5% and 14.2%

CC(C)(C)c1ccc(C(=O)CCCN2CCC(OC(c3ccccc3)c3ccccc3)CC2)cc1
inactive: Potency [1] | outcome [2] | Potency [3] | outcome [4] | outcome [5] | Potency [6]

CCCCCCCC/C=C\CCCCCCCC(=O)NCc1ccc(O)c(OC)c1
inactive: Potency [1] | outcome [2] | outcome [4] | outcome [14] | outcome [5] | Potency [6] | max response [7] 0.654% and 9.43%

CCCN(CCC)CCc1cccc2c1CC(=O)N2
inactive: Potency [1] | outcome [2] | Potency [3] | outcome [4] | outcome [14] | outcome [5] | Potency [6] | max response [7] 3.57% and 20.6%

CC(C)[N+](C)(CCOC(=O)C1c2ccccc2Oc2ccccc21)C(C)C
inactive: Potency [1] | outcome [2] | Potency [3] | outcome [4] | outcome [5] | Potency [6] | max response [7] -5.05% and 11.3%

CN(C)C/C=C(/c1ccc(Br)cc1)c1cccnc1
inactive: Potency [1] | outcome [2] | Potency [3] | outcome [4] | outcome [5] | Potency [6] | max response [7] -5.39% and -10%

CCNC(=O)N1CCN(CCCC(c2ccc(F)cc2)c2ccc(F)cc2)CC1
inactive: Potency [1] | outcome [2] | Potency [3] | outcome [4] | outcome [5] | Potency [6] | max response [7] -23% and -10.4%

CCO/C([O-])=N/c1c[n+](N2CCOCC2)no1
inactive: Potency [1] | outcome [2] | Potency [3] | outcome [4] | outcome [5] | Potency [6] | max response [7] -5.19%

CCCCNC(=O)NS(=O)(=O)c1ccc(C)cc1
inactive: Potency [1] | outcome [2] | outcome [4] | outcome [15] | outcome [16] | max response [17] 6.42% and -5.96% | outcome [14] | outcome [5] | Potency [6] | max response [7] 0.702% and 32.7% | max response [18] 2.43% and -13.2% | outcome [19]

Cc1nc2sccn2c(=O)c1CCN1CCC(=C(c2ccc(F)cc2)c2ccc(F)cc2)CC1
inactive: Potency [1] | outcome [2] | Potency [3] | outcome [4] | outcome [14] | outcome [5] | Potency [6] | max response [7] -7.25% and 26.8%

Cc1nnc(SCC2=C(C(=O)O)N3C(=O)[C@@H](NC(=O)Cn4cnnn4)[C@H]3SC2)s1
inactive: Potency [1] | outcome [2] | outcome [4] | outcome [14] | outcome [5] | Potency [6] | max response [7] 5.06% and 32.1%

CC(C(=O)O)c1ccc(CC2CCCC2=O)cc1 (stereo not given)
inactive: Potency [1] | outcome [2] | outcome [4] | outcome [14] | outcome [5] | Potency [6] | max response [7] -0.912% and 17.1%
